Wnt bcat act = activators of Wnt/beta-catenin signaling. hit rate 1.2% among 300,000. Wnt/beta-catenin reporter cell assay, activator, plate reader. AID 743398. activation, % at 9.35 µM; in the data active = activation above about 30%, passing the limit was not always enough; inconclusive = no clear call, values can overlap the other calls;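 note: 0% = neutral control wells and 100% = positive control wells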
HSF1 inh = HSF1 inhibition | activity change, negative = inhibition, % at 7.5 µM (by protocol) | AID 2098 | hit rate 0.77% among 300,000 | NIH3T3-HGL HSE-luciferase, MG132-induced, luminescence 8 h; stronger effect = lower value;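 active = more than half of replicate wells show activity change below -50%, luminescence cut by over half; inconclusive = some wells, but at most half, below -50%; inactive = no replicate well below -50%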;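 note: luciferase reports HSF-1 transcriptional activity via heat shock element; 0% = median of DMSO wells and -100% = zero luminescence signal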
esBAF inh = SWI/SNF esBAF complex inhibition | hit rate 2% among 350,000 | mouse ES cells, Bmi1-luciferase knock-in reporter, 24 h; 100% = twice the neutral-well signal | reporter increase, % at 12.5 µM; in the data active = activation above about 40%; inconclusive = no clear call, values can overlap the other calls;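 note: 0% = median of the plate's neutral control wells and 100% = double that signal; a rise in the Bmi1 reporter signal indicates esBAF inhibition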
HSF-1 act = increases HSF-1 driven luciferase reporter signal | NIH3T3-HGL HSF-1 luciferase reporter, MG132, 8 h; 100% = twice DMSO control signal | activation, % at 9 µM | hit rate 1.7% among 300,000 | AID 504408;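 active = mean replicate activation of at least 50% with a set share of replicates each reaching 50%; inconclusive = only one of those two conditions met; inactive = mean below 50% and too few replicates reaching it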;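 note: 0% = median of the neutral control wells and 100% = twice that signal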
MITF TRPM1 HTS = MITF TRPM1 promoter activation in melanoma cells. SK-MEL-5 TRPM1-promoter luciferase, 24 h; % of positive control, neutral wells = 0. activation, % at 12.5 µM. hit rate 0.75% among 300,000. AID 588334;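 active = mean activation of at least 80% with every replicate also reaching 80%; inconclusive = mean reaches 80% but some replicate falls short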;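 note: 0% = neutral control wells and 100% = parthenolide positive control wells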
The depositor's hits bear a star. This is a sample that favours compounds with a hit; in the whole collection about 3.9% have one here.

What do the screens show for `COc1ccc(NC(=S)c2ccccc2)cc1`?
Wnt bcat act: 16.2; HSF1 inh: 12.1; esBAF inh: 61.3*; HSF-1 act: 10.5; MITF TRPM1 HTS: 83.1*

How did Cc1cc(C)c2c(N)c(C(=O)NC3CCCC3)sc2n1 do in these assays?
Wnt bcat act: 10.1; HSF1 inh: 1.4; esBAF inh: 35.3; HSF-1 act: -0.5; MITF TRPM1 HTS: 29.4

What do the screens show for `CCOC(=O)c1c(NCC2CCCO2)c2ccccc2[nH]c1=O` (centres undefined)?
HSF1 inh: -4.2; HSF-1 act: -7.7; MITF TRPM1 HTS: 39.7

Results for O=C(C[C@@H]1C[C@@H]2c3cc(NC(=O)c4cccnc4)ccc3O[C@@H]2[C@H](CO)O1)NCc1cccnc1 ?
esBAF inh: 4.0

Results for COc1cccc(N/C=C/c2onc(C)c2[N+](=O)[O-])c1 ?
Wnt bcat act: 26.0; HSF1 inh: 32.3; esBAF inh: inconclusive; HSF-1 act: 65.7*; MITF TRPM1 HTS: 59.5

What do the screens show for `CO[C@H]1CN(C)C(=O)c2ccc(NC(=O)C3CC3)cc2OC[C@H](C)N(Cc2cc(F)ccc2F)C[C@H]1C`?
esBAF inh: 5.2

Results for O=C(Nc1ccc(Cl)cc1)N1CCC(CO)(Cc2ccccc2)CC1 ?
Wnt bcat act: -0.3; HSF1 inh: 0.2; esBAF inh: -10.2; HSF-1 act: 19.8; MITF TRPM1 HTS: -5.4

Results for CC(C)(C)c1ccc(C(=O)NCCOc2ccccc2F)cc1 ?
Wnt bcat act: -0.9; HSF1 inh: -70.8*; esBAF inh: -50.3; HSF-1 act: -74.0; MITF TRPM1 HTS: -24.7

How did CC(C)CC#Cc1cnc2c(c1)C(=O)N([C@H](C)CO)C[C@@H](C)[C@@H](CN(C)C(=O)Nc1cccc(F)c1)O2 do in these assays?
esBAF inh: 3.1

How did c1ccc(CCCNc2ncnc3nc[nH]c23)cc1 do in these assays?
Wnt bcat act: 2.3; HSF1 inh: 1.5; esBAF inh: 21.4; HSF-1 act: 6.5

Results for CO[C@@H]1CN(C)C(=O)c2ccc(NC(C)=O)cc2OC[C@H](C)N(C(=O)Cc2ccccn2)C[C@@H]1C ?
esBAF inh: 2.0

What do the screens show for `Cc1occc1C(=O)Nc1ccc(Br)cc1F`?
Wnt bcat act: inconclusive; HSF1 inh: 17.4; esBAF inh: 45.8*; HSF-1 act: 8.8; MITF TRPM1 HTS: 70.6

What do the screens show for `CC(C)N(C(C)C)S(=O)(=O)c1ccc(N2CCc3ccccc3C2)nc1`?
Wnt bcat act: 14.6; HSF1 inh: 67.3; HSF-1 act: 130.4*; MITF TRPM1 HTS: 65.6

How did CC=Cc1ccc2n(c1=O)C[C@H]1[C@H](CO)[C@@H](C(=O)NC3CCCC3)[C@@H]2N1Cc1ccncc1 (mixture of isomers) do in these assays?
esBAF inh: -10.6

Results for CCCC12CN3CCN(CC(C3)/C1=N\NC(=O)c1ccc(F)cc1)C2 ?
Wnt bcat act: 12.4; HSF1 inh: -2.6; esBAF inh: 17.2; HSF-1 act: 10.7; MITF TRPM1 HTS: 2.5

Results for O=C1c2sc3nc4ccccc4n3c2C(=O)N1c1ccccc1Cl ?
Wnt bcat act: 3.5; HSF1 inh: 6.6; esBAF inh: 11.5; HSF-1 act: 11.3; MITF TRPM1 HTS: 3.6

How did Cc1ccc(CNC(=O)c2ccc([N+](=O)[O-])o2)cc1 do in these assays?
Wnt bcat act: 3.0; HSF1 inh: 5.6; esBAF inh: 7.3; HSF-1 act: 60.7*; MITF TRPM1 HTS: -49.6

How did O=[N+]([O-])c1ccc(O)c(C=Nc2cccc3ncccc23)c1 do in these assays?
Wnt bcat act: 2.2; HSF1 inh: 24.3; esBAF inh: -2.2; HSF-1 act: 38.9; MITF TRPM1 HTS: -11.9

How did Cc1cccc(-n2ncc3c(NCc4ccccn4)ncnc32)c1 do in these assays?
HSF1 inh: 19.6; esBAF inh: 53.4*; HSF-1 act: 30.7; MITF TRPM1 HTS: 69.0

What do the screens show for `COc1ccc(/C=C/C(=O)Oc2ccc(/C=N/NC(=O)COc3c(C)cccc3C)cc2)cc1`?
HSF1 inh: inconclusive; esBAF inh: 2.7; HSF-1 act: -59.1; MITF TRPM1 HTS: -1.7

How did CCCNC(=O)NC1C(NC(=O)NCCC)N(C)C(=O)N1C (centres undefined) do in these assays?
HSF1 inh: -57.0*; esBAF inh: -4.5; HSF-1 act: -67.5; MITF TRPM1 HTS: -9.0

What do the screens show for `CN(C)CCCNC(=O)C[C@H]1CC[C@@H](NS(=O)(=O)c2ccc(F)cc2)[C@H](CO)O1`?
esBAF inh: -1.3

How did Cc1ccc(C(=O)OCc2cc(=O)n3c(C)csc3n2)s1 do in these assays?
Wnt bcat act: 2.8; esBAF inh: -1.1; MITF TRPM1 HTS: 53.5

How did COc1cccc(NC(=O)N2CCCC2C(=O)NC(C)C)c1 (centres undefined) do in these assays?
Wnt bcat act: -0.3; HSF1 inh: -62.6*; esBAF inh: 2.1; HSF-1 act: -69.9

From PubChem BioAssay
